From PubChem BioAssay (NCI)
About 83,000 compounds went through this panel and 20% of them were active in at least one assay; those are over-represented in the sample as a whole.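 Growth was measured after 48 h exposure to one concentration of compound in 96-well plates. Values under 10 count as active.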 The source made the active and inactive calls.

test system: TK-10 renal; assay: NCI-60 one-dose screen, 48 h (100 = growth as untreated, 0 = no growth, -100 = all killed); conditions: 10 µM unless noted
Procedure: Growth inhibition of the TK-10 human tumor cell line is measured as a screen for anti-cancer activity. Cells are grown in 96 well plates and exposed to the test compound for 48 hours. Compounds are tested at a single concentration, which is 10^-5 M for most compounds. The reported endpoint is percent growth (GI% or GIPRCNT), where numbers from 0 - 100% represent growth inhibition, and numbers from -100% - 0 represent cell death. For example, a value of 40 represents 60% growth inhibition. A value of 0 means no net growth occurred over the course of the experiment. A value of -40 indicates 40% of cells at the beginning of the experiment died by the end of the experiment. A value of -100 means all cells are dead at the end of the experiment.
NCI-60 Human Tumor Cell Lines Screen was performed using the standard one-dose NCI protocol, which is described in more detail at https://dtp.cancer.gov/discovery_development/nci-60/default.htm.
Compounds with GIPRCNT values below 10 were considered active. Activity score was based on GIPRCNT using the following formula: […]
Score is 0 for GIPRCNT values of 100 or above, 50 for GIPRCNT values of 0, and 100 for GIPRCNT values of -100.

Compound	growth
CC(C)(C)n1cc(-c2ccnc(NCCCNS(=O)(=O)c3ccccc3)c2)c(-c2cccc(O)c2)n1	89.7% (inactive)
COc1ccc(-c2nc3sc(-c4cc(OC)c(OC)c(OC)c4)nn3c2/C=C2/C(=O)Nc3ccc(F)cc32)cc1	-52.2% (active)
O=C(Nc1cccc(-n2cc(-c3ccncc3)c(-c3ccc(Cl)c(O)c3)n2)c1)Nc1ccc(Cl)c(Cl)c1	7.16% (active)
COc1c2occc2c(OC)c2c(=O)c(-c3cc(-c4ccc(F)cc4)c(C#N)c(N)n3)c(C)oc12	53.7% (inactive)
NC(=N\N=C/c1ccc(O)cc1)/C(N)=N\N=C/c1ccc(O)cc1	83.4% (inactive)
Cc1c(C(=N)C(C#N)C#N)c(=N)oc2c1ccc1ccccc12	121% (inactive)
COc1cc(Nc2ncccc2C(=O)NCc2cn(Cc3cccc(Oc4ccccc4)c3)nn2)cc(OC)c1	70.4% (inactive)
CCCCCCCCCCCCCCCCCCNC(=O)[C@H]1CSC(c2ccc(OC)cc2O)N1 (stereo not given in full)	94.7% (inactive)
CSc1nc2c(c(=O)[nH]1)C(c1ccc(C)cc1)C=C(C(=O)O)N2 (stereo not given)	118% (inactive)
Cc1ccc(N2CCN(C(C)C(N)=O)CC2)cc1 (stereo not given)	114% (inactive)
COc1cc(C2CC(c3ccc4c(c3)OCO4)=NN2C(C)=O)cc(OC)c1OC (stereo not given)	38.2% (inactive)
Cc1cc(N/N=C/c2nc(-c3ccccc3)oc2C)c2cc(Cl)ccc2n1	-76.3% (active)
CCN(CC)c1ccc(CNc2ccnc3ccccc23)cc1	60% (inactive)
Cc1ccc(S(=O)(=O)/C(=C\c2ccc(Cl)cc2)C(=O)c2ccccc2)cc1	124% (inactive)
COc1cc(/C=C/C(=O)c2cccc(-n3cc(-c4cc(OC)c(OC)c(OC)c4)[nH]c3=O)c2)cc(OC)c1OC	27.8% (inactive)
CCOc1cc2c(Cl)ncnc2c(OCC)c1OCC	105% (inactive)
CC(=O)Oc1cccc(S(=O)(=O)n2cc(C(=O)C(=O)Nc3ccncc3)c3ccccc32)c1	102% (inactive)
Cc1ccc2[nH]c(=O)c3c(c2c1)Oc1ncn2nc(-c4ccco4)nc2c1C3c1ccc(Cl)cc1 (stereo not given)	107% (inactive)
NC(N)=N/N=C/c1ccc(-c2ccc(-c3cc(Cl)cc(Cl)c3)s2)cc1	-68.8% (active)
O=C(NCCCNc1nccc(-n2ccc3cccnc32)n1)c1c(F)cccc1F	116% (inactive)

Compound	growth
Cc1ccc(-c2nc(C(Cl)Cl)n3nc(-c4ccccc4)cc3n2)cc1	-68.6% (active)
CCCCCCCCCCCCCCCCNC(=O)OC(C)C	-3.04% (active)
O=C1/C(=C/c2ccc(Cl)cc2)CN(C(=O)CCN2CCC(=NO)CC2)C/C1=C\c1ccc(Cl)cc1	-74.7% (active)
Cc1ccc(S(=O)(=O)NCCNc2nccc(-c3c(-c4cccc(N)c4)nc4sccn34)n2)cc1	116% (inactive)
CCOC(=O)c1ccc(NC(=O)N2CC(C)OC(C)C2)cc1 (stereo not given)	125% (inactive)
COc1cccc(-c2nc3sccn3c2-c2ccnc(NCCCNS(=O)(=O)c3ccc(F)cc3)c2)c1	80.4% (inactive)
COc1ccc(/C=C2/C(=O)NC(SCC(=O)N3CCN(c4cc5c(cc4F)c(=O)c(C(=O)O)cn5C4CC4)CC3)=NC2N)cc1OC (stereo not given)	112% (inactive)
C=C(C)[C@@H]1C[C@@H]2Cc3cc(Cl)ccc3N1O2	129% (inactive)
COc1ccc(/C=C2\Oc3cc(OCCCN4CCCC4)ccc3C2=O)c(OC)c1	103% (inactive)
CCN(CC)c1ccc2[nH]c3c(C(N)=O)cc(=O)c(=O)c=3oc2c1	2.91% (active)
NC1=NN(O)C2=CC([N+](=O)[O-])C=CC2=N1 (stereo not given)	121% (inactive)
O=S(=O)(c1ccc(OCCO)cc1)c1ccc(OCCO)cc1	94.6% (inactive)
Fc1ccc(Nc2nc(NCCNc3ccnc4cc(Cl)ccc34)nc(N3CCOCC3)n2)cc1	86.2% (inactive)
C=C1CCC2C3(C)COC(c4c(OC)cccc4OC)OC3CCC2(C)C1C/C=C1/C(=O)OCC1O (stereo not given)	50.5% (inactive)
c1cc2[nH]ncc2cc1-c1nc2ccc3[nH]ncc3c2c2c1CCC2	30.8% (inactive)
Cc1c(C(N)=O)sc2c1c(=O)n(Cc1ccccc1)c1nnc(Nc3ccccc3)n21	113% (inactive)
CC(C)(C)n1cc(-c2ccnc(NCCCNS(=O)(=O)c3ccc(F)cc3)c2)c(-c2cccc(O)c2)n1	97.6% (inactive)
COc1ccc(C(=O)N2NC(=O)/C(=C/c3ccc(F)cc3)N=C2c2ccccc2)cc1	96.4% (inactive)
COc1cccc(-c2nc3sccn3c2-c2ccnc(NCCCNS(=O)(=O)c3ccc(C(F)(F)F)cc3)c2)c1	85.5% (inactive)
COP(=O)(OC)/C(=N\NS(=O)(=O)c1ccc(C)cc1)c1ccccc1	88% (inactive)
